697 NFkB inh – lowers PMA/ionomycin-induced NF-kB signal in 697 B cells | 697 B-cell NF-kB luciferase reporter, 16 h | inhibition, % at 4 µM | 0.33% of 330,000 active | AID 435022; in the data active = inhibition above about 35%
Jurkat NFkB inh – lowers PMA/ionomycin-induced NF-kB signal in Jurkat cells | PMA/ionomycin-induced NF-kB luciferase reporter, luminescence | inhibition, % at 4 µM | 0.53% of 330,000 active | AID 435003; in the data active = inhibition above about 50%
Beta apoptosis – beta cell apoptosis inhibition. INS-1E cytokine-induced death, ATP luminescence, 48 h; percent of positive-control rescue, neutral wells zero. protection from apoptosis, % (test concentration not listed). 0.8% of 300,000 active. AID 435005;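 active = Every replicate reaches about 75%, or at least half do and their mean reaches it too, limit read from the data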;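 note: 0% = cytokine-treated negative control wells and 100% = positive control rescue; higher means more ATP so stronger rescue from cytokine killing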
Gli-Sufu block – blocks Gli-Sufu signaling in a luciferase reporter; Sufu-KO-LIGHT fibroblasts, Gli luciferase reporter luminescence; inhibition, % at 5 µM; 0.74% of 340,000 active; AID 588413;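 active = inhibition above about 55%, limit read from the data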;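 note: 0% = DMSO-treated cells and 100% = wells with medium but no cells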
CSC inhib – cancer stem cell inhibition; cancer stem cell-like cells viability, luminescence; inhibition, % at 7.5 µM; 1.1% of 300,000 active; AID 2717; in the data active = inhibition above about 75%; tested in HMLE shEcad cells
Mdm2-MdmX inh – disrupts the human Mdm2-MdmX interaction | inhibition, % at 8 µM | AID 485346 | O15151+Q00987 | SaOS-2 split-luciferase Mdm2/MdmX complementation, luminescence | 3% of 330,000 active;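 active = inhibition of at least 50% at 8 µM in the primary screen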
Target sequence (O15151 whole entry, looked up): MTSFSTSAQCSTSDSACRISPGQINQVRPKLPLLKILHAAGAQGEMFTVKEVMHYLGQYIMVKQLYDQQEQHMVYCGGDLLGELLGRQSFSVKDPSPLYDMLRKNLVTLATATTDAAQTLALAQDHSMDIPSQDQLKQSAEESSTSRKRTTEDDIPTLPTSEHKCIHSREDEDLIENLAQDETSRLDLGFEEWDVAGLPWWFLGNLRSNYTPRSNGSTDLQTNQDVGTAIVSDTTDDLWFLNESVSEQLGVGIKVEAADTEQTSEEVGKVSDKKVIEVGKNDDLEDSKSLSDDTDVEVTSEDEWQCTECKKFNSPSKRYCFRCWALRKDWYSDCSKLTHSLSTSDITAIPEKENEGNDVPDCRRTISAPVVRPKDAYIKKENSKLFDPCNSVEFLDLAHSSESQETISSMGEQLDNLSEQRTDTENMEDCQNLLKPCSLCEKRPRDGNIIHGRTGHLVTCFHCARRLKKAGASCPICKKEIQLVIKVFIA
Target sequence (Q00987 whole entry, looked up): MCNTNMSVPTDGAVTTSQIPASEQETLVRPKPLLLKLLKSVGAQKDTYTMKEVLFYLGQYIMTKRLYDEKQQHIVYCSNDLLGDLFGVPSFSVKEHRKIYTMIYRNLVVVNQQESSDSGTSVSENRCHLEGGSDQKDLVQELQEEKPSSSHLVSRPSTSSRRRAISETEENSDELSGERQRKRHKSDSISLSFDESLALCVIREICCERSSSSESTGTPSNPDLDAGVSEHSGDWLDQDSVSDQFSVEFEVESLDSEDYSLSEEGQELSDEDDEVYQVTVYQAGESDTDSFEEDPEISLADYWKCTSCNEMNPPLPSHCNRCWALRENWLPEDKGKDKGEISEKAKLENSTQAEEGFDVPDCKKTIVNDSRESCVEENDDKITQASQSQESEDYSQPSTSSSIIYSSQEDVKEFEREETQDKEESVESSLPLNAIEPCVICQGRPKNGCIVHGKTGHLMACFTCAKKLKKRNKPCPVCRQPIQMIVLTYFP
Jurkat NFkB conf – inhibitors of the PMA/ionomycin-induced NF-kB reporter in Jurkat cells, retest | shares compounds with Jurkat NFkB inh | Jurkat NF-kB luciferase, 16 h | inhibition, % at 4 µM | 27% of 2,700 active | AID 435020;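 active = inhibition reaching about 45% at 4 µM in either replicate, limit read from the data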;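 note: plate controls were PMA/ionomycin stimulated DMSO wells for no effect and unstimulated DMSO wells for full effect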
697 NFkB conf – lowers PMA/ionomycin-induced NF-kB signal in 697 B cells; shares compounds with 697 NFkB inh; 697 B-cell NF-kB luciferase, 16 h; 35% of 2,000 active; AID 449746; inhibition, % at 4 µM; in the data active = inhibition mostly above about 28%, no sharp cut-off; inactive = mostly below about 22%
Active calls of the source: *; i = inactive; nt = not tested or not shown. Hits are enriched below; roughly 4.5% of the tested compounds scored in any of these assays.

SMILES	697 NFkB inh	Jurkat NFkB inh	Beta apoptosis	Gli-Sufu block	CSC inhib	Mdm2-MdmX inh	Jurkat NFkB conf	697 NFkB conf
Cc1ccc(-c2csc(N3C(=N)SCC3=O)n2)cc1	-268.0	-103.5	-1.9	-91.3	-5.4	-135.9	nt	-168.9
N#C/C(=N\Nc1ccc(F)cc1)C(=N)N1CCCCCC1	-181.4	-194.3	nt	-84.6	-2.0	-186.6	-55.4	nt
C=CCn1c(=N)n(CC(=O)c2ccc(OC)cc2)c2ccccc21	-5.6	3.5	3.9	0.3	-3.5	13.6	nt	nt
Cc1ccc(/C=C2/CCc3c([nH]c4ccccc34)C2=O)cc1	-255.3	-156.1	5.9	-49.3	11.7	-56.6	-91.5	-180.6
COc1ccc(OC)c(NC(=O)CSc2ncnc3c2cnn3-c2ccccc2Cl)c1	71.1*	50.3*	129.3*	75.6*	nt	-12.1	65.3*	49.6*
CC(C)C(=O)Nc1ccc2nn(-c3ccccc3)nc2c1	-356.5	-255.4	0.0	16.7	9.8	-201.0	-165.8	-329.3
CC(=O)Nc1cccc(-c2csc(Nc3ccc(Cl)cn3)n2)c1	-194.0	-156.3	nt	-132.5	62.2	-141.9	-76.0	nt
COc1cc(SC)ccc1C(=O)Nc1ccc2ncccc2c1	-382.5	-205.9	9.5	-159.0	13.5	-67.4	-152.6	-344.7
CC(C)(O)c1[nH]c2ccc(C#N)cc2c1C(C)(C)O	59.0*	62.9*	1.3	1.4	-0.6	17.1	88.1*	59.8*
Cc1ccn2cc(-c3ccc(Br)cc3)nc2c1	-341.2	-148.7	7.1	-102.1	15.2	-72.8	nt	-417.1
c1ccc2c(c1)CCN(c1ncnc3c1[nH]c1ccccc13)C2	42.5*	50.5*	7.3	78.6*	-7.5	37.9	59.0*	23.6
NC(=O)c1ccsc1NC(=O)c1ccc2c(c1)CCCC2	-301.7	-182.8	24.7	-142.3	69.6	-163.5	-120.2	-358.5
CSc1ccccc1-c1nnc(-c2ccccc2)o1	-172.6	-158.6	3.6	-71.0	nt	-103.6	-85.3	nt
O=C(COC(=O)C1CC1)Nc1ccc(N=Nc2ccccc2)cc1	-51.8	-159.1	-0.9	-87.2	-4.6	-168.1	-58.3	nt
O=C(CCl)N1c2ccccc2OCC1c1ccccc1 (centres undefined)	22.3	7.3	3.1	-3.7	-11.2	13.0	nt	nt
CC1CCc2nc(NC(=O)c3ccco3)sc2C1 (centres undefined)	-263.6	-46.4	14.3	-46.8	1.1	18.0	nt	-292.4
OC1COC(O)C(O)C1O (centres undefined)	12.7	6.7	-1.2	-0.1	-8.4	-7.2	nt	nt
Fc1ccccc1OCCSc1nnnn1-c1ccccc1	-159.6	-174.4	-4.0	-89.2	nt	-255.2	-139.2	nt
CCOc1ccc(/C=C/C(=O)c2cc(Br)ccc(=O)c2O)cc1	nt	nt	1.5	-13.1	46.0	nt	nt	nt
O=C(CNS(=O)(=O)c1c(F)cccc1F)NC1CCCc2ccccc21 (centres undefined)	6.6	17.2	-2.0	14.4	-17.1	22.2	nt	nt
Cc1ccc(CNc2ccc3c(c2)ncn3C(C)(C)C)cc1	-160.5	-161.4	-2.2	-80.3	4.7	-203.7	-21.8	nt
O=C(Nc1ccc(-c2nc3ccccc3o2)cc1)C1CCCO1 (centres undefined)	-124.1	-180.5	1.0	-77.3	nt	-138.0	-103.0	nt
O=C(Nc1ccc(-c2nc3ccccc3s2)cc1)C1=COCCO1	-299.6	-61.1	-0.6	44.3	35.0	-21.0	nt	-290.0
CCN(C[C@H]1N[C@@](CC)(C(=O)OC)[C@H]2C(=O)N(C)C(=O)[C@@H]12)C(=O)Nc1ccc(Cl)cc1	10.8	3.7	nt	-13.1	nt	18.7	nt	nt
CC(=O)Nc1cc2nn(-c3ccccc3)nc2cc1Cl	-348.9	-188.9	-1.0	-88.7	9.9	-265.6	-80.2	-206.2
SMILES	697 NFkB inh	Jurkat NFkB inh	Beta apoptosis	Gli-Sufu block	CSC inhib	Mdm2-MdmX inh	Jurkat NFkB conf	697 NFkB conf
CCC(=O)Nc1cc2nn(-c3ccc(OC)cc3)nc2cc1C	-268.6	-59.5	nt	-52.6	nt	-24.2	nt	-211.7
Cc1cc(C(=O)COc2cccc([N+](=O)[O-])c2)c(C)n1C1CC1	-105.6	-57.3	4.0	-69.3	20.9	-88.4	nt	nt
O=C(/C=C/c1ccco1)Nc1ccc2c(c1)OCCO2	-208.5	-159.7	-6.9	-131.9	-6.5	-133.1	-58.2	nt
O=C(Nc1ccc2sccc2c1)c1ccc(Cl)s1	-323.2	-223.8	7.9	-132.5	-15.3	-284.6	-143.7	-306.2
O=C(Nc1nc2ccccc2[nH]1)c1ccccc1	-291.7	-163.1	14.5	7.4	23.5	-65.7	-60.9	-179.3
CC(C)CCN(C(=O)c1ccccn1)c1c(N)n(Cc2ccccc2)c(=O)[nH]c1=O	8.1	3.6	-1.2	-21.1	-0.2	20.7	nt	nt
Cc1cc(C)c2c(N)c(C(=O)Nc3ccc(C)c(C)c3)sc2n1	-257.8	-183.3	3.8	-88.3	-6.9	-136.9	-104.4	-197.7
c1ccc2c(c1)CCN(c1nc3cc4c(cc3s1)OCO4)C2	-304.5	-190.3	17.1	-71.7	15.9	-234.7	-132.4	-262.6
c1ccc([C@H]2CN3C(=N2)Sc2ccccc23)cc1	-267.9	-136.9	-2.0	-21.3	16.5	-170.7	nt	-347.4
CN(C)c1ccc(N=Nc2cccc(F)c2)cc1	-90.4	-244.3	5.8	-34.5	13.6	-182.9	-102.1	nt
CCOC(=O)c1cn[nH]c1NC(=S)Nc1ccc(Cl)cc1	-449.1	-184.5	3.5	-71.7	-7.1	-27.4	-108.6	-267.8
COC(=O)c1sccc1N/N=C/c1cccc(OC)c1O	-299.1	-190.5	5.6	-75.8	20.5	-75.2	-80.7	-231.9
CCc1cc2c(Sc3nc4ccccc4s3)ncnc2s1	82.5*	100.1*	-37.5	11.4	22.0	28.1	95.9*	63.7*
CCCCOC(=O)Nc1ccc(N2CCCCC2)cc1	-163.2	-182.4	2.4	-94.4	-1.6	-164.6	-95.3	nt
Cc1ccc(NC(=O)c2noc3c2CCCCC3)cc1C	-317.2	-247.5	-7.2	-87.7	-6.3	-123.9	-114.2	-305.6
COc1cc(SC)ccc1C(=O)Nc1ccc(C)cc1	-194.1	-171.0	3.6	-119.8	-8.1	-203.8	-111.9	nt
Cc1ccc(N2C(=O)c3ccccc3NC2c2ccccc2O)cc1 (centres undefined)	-296.1	-122.6	-7.6	-55.1	-1.9	-83.8	nt	-102.8
Cc1cc(C(=O)COC(=O)c2cccc(S(=O)(=O)N(C)C)c2)c(C)n1CC1CCCO1 (centres undefined)	-18.9	-13.0	nt	22.7	nt	-27.5	nt	nt
Cc1ccoc1C(=O)Nc1ccc2ccccc2c1	-444.5	-210.9	13.7	-179.2	12.3	-104.0	-122.1	-388.1
Cc1c(-c2nc(-c3ccc(C(C)(C)C)cc3)no2)n(C)oc1=O	-418.1	59.8*	nt	-133.7	-12.4	-47.8	-30.6	-412.7
COc1cccc(N=Nc2ccc3ccccc3c2O)c1	i	-196.8	-1.5	-34.0	-15.7	-158.3	-112.2	-295.1
